# Screening data: PubChem, National Center for Advancing Translational Sciences (NCATS)
# Pf growth 96h = Primary qHTS for delayed death inhibitors of the malarial parasite plastid, 96 hour incubation | P. falciparum luciferase reporter growth, 96 h | Potency, µM (titrated, usually from 28.7 µM), actives largely listed as inhibitors | actives 6.9% (n = 320,000) | AID 504834, 2011
#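 Delayed-death screen, second-generation endpoint: infected erythrocytes, 2% hematocrit, 0.05% parasitemia final; 96 hours at 37 C, 5% CO2; luciferase detection reagent; luminescence decrease equals reduced growth.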
# Pf growth 48h = Primary qHTS for delayed death inhibitors of the malarial parasite plastid, 48 hour incubation; P. falciparum luciferase growth in erythrocytes, 48 h; Potency, µM (series often up to 28.7 µM), hits mostly inhibitors; actives 5.9% (n = 310,000)
#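 Firefly luciferase activity from engineered P. falciparum reports growth; inhibitors lower the luminescent signal. Cultures contained 2% hematocrit erythrocytes at 0.1% final parasitemia.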
# SARS PLpro yeast = qHTS of Yeast-based Assay for SARS-CoV PLP. S. cerevisiae expressing SARS-CoV PLpro, growth rescue. Potency, µM (doses to about 32.9 µM), most hits filed as activators. actives 0.19% (n = 330,000). AID 485353, 2010; calls by dose curve; further: nearly all actives have a fitted effect of over 55% in size
# Shiga inhibitor = A qHTS for Small Molecule Inhibitors of Shiga Toxin | Vero cells, Shiga toxin protein synthesis inhibition reporter | inhibition, % at 38.7 µM | actives 9.2% (n = 290,000) | AID 2315, 2010; in the data active means inhibition mostly above about 28%, no sharp cut-off; inactive means mostly below about 43%
# CHX counter = Cycloheximide Counterscreen for Small Molecule Inhibitors of Shiga Toxin | cell reporter, cycloheximide protein synthesis inhibition counterscreen | actives 12% (n = 300,000) | max response, %; in the data active means max response mostly above about 13%, no sharp cut-off; inactive means mostly below about 14%; further: read at 38.3 µM for the half of the compounds with a filed dose
# AMA1-RON2 inh = qHTS for Inhibitors of AMA1-RON; Towards Development of Antimalarial Drug Lead: Primary Screen. actives 0.2% (n = 360,000). AlphaScreen AMA1-biotinylated RON2 peptide binding. Plasmodium falciparum AMA1 (3D7) - RON2 peptide interaction. Potency, µM (series often up to 58.2 µM), actives largely listed as inhibitors; further: nearly all actives have a fitted effect of over 45% in size
#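 AMA1 (3D7) with his tag at 25 nM final met compounds first, then biotinylated RON2 peptide at 25 nM; detection used donor plus acceptor beads, 10 µg/mL apiece, read by AlphaScreen after 30 min at room temperature.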
# Numbers stand for hits; i = inactive; ? = inconclusive; nt = no result shown; [ ] = another dose, or the depositor's remark. The list is not random: actives were taken first. Their share in the collection is about 19%. Unless noted, the call rests on the fitted dose curve; in most records, active means well fitted curve in the direction sought with a large enough effect; inconclusive means small, poorly fitted or top-dose-only effect, or another doubt; inactive means no such curve, though single readings can be large; an effect the other way counts as inactive or inconclusive.
SMILES,Pf growth 96h,Pf growth 48h,SARS PLpro yeast,Shiga inhibitor,CHX counter,AMA1-RON2 inh
Cc1c(N)ccc(-n2nc3ccccc3n2)c1C,nt,nt,nt,nt,nt,i
Cc1sc2ncn(CC(=O)NCCCC(=O)N3CCC(C(N)=O)CC3)c(=O)c2c1C,i,i,i,i,i,i
COc1cccc(/C=N/Nc2ncnc(N)c2[N+](=O)[O-])c1OC,nt,i,i,72.7,34.9,i
CCC(C)NC(=O)C1CCN(S(=O)(=O)c2ccc(Br)s2)CC1 (centres undefined),10µM,?,i,i,i,i
COc1ccc(Cn2c(C3CC3)nc3ccc(NC(=O)C4CC4)cc3c2=O)cc1,i,i,i,84,24,i
CN(C)S(=O)(=O)c1ccc2nnn(O)c2c1,i,i,i,i,i,i
Cc1ccc(OCC(O)CNCc2ccc(F)cc2)cc1 (centres undefined),?,?,i,i,i,i
O=C(CC1CCCC1)Nc1ccc(Br)cc1,i,i,i,76,32,i
COc1ccc(N2CCN(C(=O)c3oc4ccccc4c3C)CC2)cc1,i,i,i,i,i,14µM
CC(=O)Nc1cccc(-c2csc(Nc3cc(C)ccn3)n2)c1,i,i,i,126.6,41.4,i
Cc1ccc(CN2CC(=O)N3[C@H]4c5ccccc5OC[C@@H]4[C@H](c4ccccc4)[C@]3(C)C2=O)cc1,?,9.28µM,i,nt,nt,i
COC(=O)c1cccc(Nc2ncnc3ccc(C)cc23)c1,?,nt,i,i,i,i
CCN1CCN(CCC(=O)Nc2ccc3c(c2)OCO3)CC1,?,i,i,i,i,i
O=C(CCn1c(=O)oc2ccccc21)NCc1ccc2c(c1)OCO2,i,i,i,i,i,i
Cc1ccccc1-n1c(C)nnc1SCc1nc2ccccc2s1,?,nt,i,91,33,i
CCOc1ccc(OCc2ccc(C(=O)NN=Cc3ccc[nH]3)cc2)cc1,nt,nt,i,nt,nt,i
COc1ccc(Cl)cc1NC(=O)CSc1nnc(Cn2c(=O)sc3ccccc32)n1C,i,i,i,i,i,i
Cc1ccc(/C=C(\CCC(=O)O)c2nc3ccccc3s2)cc1[N+](=O)[O-],i,i,i,i,i,i
O=C(NCCN1CCCC1=O)C1CCC(=O)N(CCc2cccc(F)c2)C1 (centres undefined),13.1µM,i,i,i,i,i
O=S(=O)(c1ccc(Cl)c(NC(=S)Nc2ccccc2N2CCOCC2)c1)N1CCOCC1,i,i,i,i,i,i
COc1ccc(NC(=S)NC(=O)CC(C)C)c(OC)c1,i,i[5.75 µM],i,50,21,i
CCC(C)(C)n1nnnc1C(c1cccs1)N1CC=C(c2ccc(F)cc2)CC1 (centres undefined),?,7.4µM,i,i,i,i
CCn1c(-c2ccco2)nc2ccccc21,i,i,i,77,26,i
O=c1c(O)c(-c2cc(O)c(O)c(O)c2)oc2cc(O)cc(O)c12,i,i,nt,nt,nt,?
Nc1ccc2nc(C3CCCCC3)[nH]c2c1,i,i,i,i,13,i
SMILES,Pf growth 96h,Pf growth 48h,SARS PLpro yeast,Shiga inhibitor,CHX counter,AMA1-RON2 inh
COCCn1ccc2c(OCC(=O)NCc3ccc(C)cc3)cccc2c1=O,i,?,i,nt,nt,i
Cc1cnc(C(=O)OC(C(=O)Nc2cc(C(F)(F)F)ccc2Cl)c2ccccc2)cn1 (centres undefined),10.4µM,14.7µM,i,i,i,i
Cc1nc(N2CCCCC2C)c2c(C)c(C(=O)Nc3ccccc3C(F)(F)F)sc2n1 (centres undefined),i,?,i,i,i,i
C=CCn1c(C)nnc1SCC(=O)Nc1nccs1,i,?,i,i,i,i
O=C(NCCc1c[nH]c2ccccc12)c1ccc2c(c1)OCO2,i,i,i,108,54,i
CC1CCN(CC(O)CN2c3ccccc3Sc3ccccc32)CC1 (centres undefined),i,?,i,i,i,i
Cc1ccc(S(=O)(=O)N2CCOCC2)cc1C(=O)Nc1nc2ccccc2[nH]1,i,?,i,i,18,i[11.6 µM]
COc1ccc(NC(=O)c2cc(C)n(Cc3cccs3)c2C)cc1,i,i,i,82,62,i
COc1ccccc1C(=O)N1CCN(C(=O)c2oc3ccc(C)cc3c2C)CC1,?,i,i,i,i,i
Cc1cc(=O)oc2cc(OCC(=O)NC3CCCCC3)ccc12,i,i,i,i,22,i
COc1ccc2c(c1)C(C)CC(C)(C)N2C(=O)CSc1nc2ccccc2s1 (centres undefined),10.4µM,?,i,i,i,i
Cn1c(C2CCCCC2)nc2cc(N)ccc21,?,i,i,i,i,i
O=C(OCc1nc2ccccc2s1)c1ccc(Br)s1,i,i,i,i,24.6,i
O=C(c1ccccc1)C1CCN(CC(=O)N2CCN(c3ccccc3)CC2)CC1,i,i,i,i,i,i
CC[C@]12c3[nH]c4ccc(Cl)cc4c3CCN1C(=O)[C@@H](CC(=O)NCc1ccc(OC)c(OC)c1)C[C@@H]2C(=O)N1CCN(C(=O)c2ccco2)CC1,nt,nt,i,nt,nt,i
c1coc(CNc2nc3ccccc3s2)c1,i,i,i,80,51,i
CC1=C(C(=O)Nc2ccccc2C(F)(F)F)C(c2sccc2C)NC(=S)N1 (centres undefined),i,i,i,i,i,i
O=C(Cc1ccc2c(c1)OCCO2)N1CCN(S(=O)(=O)c2cccc(C(F)(F)F)c2)CC1,i,i,i,i,i,i
CCC(=O)NC(c1cccs1)c1cc([N+](=O)[O-])c2cccnc2c1OC (centres undefined),i,i,i,nt,nt,nt
O=C(NCc1cccs1)C1CCN(c2ccc(S(=O)(=O)N3CCOCC3)cc2Cl)CC1,?,4.65µM,i,i,i,i
Cc1ccc(-c2c3c(nc4sc(C(N)=O)c(N)c24)CCC3)cc1,?,i,i,i,29,i
COCCNC(=O)COc1ccccc1Cl,nt,i,i,i,i,i
Cc1ccc(C(=O)NCC(=O)OCc2c(F)cccc2Cl)cc1,i,i,i,nt,nt,i
COc1ccc(NC(=O)CSc2c3c(nc4cc(Cl)ccc24)CCCC3)cc1OC,i,i,i,i,i,i
OCCC1CN(Cc2ccc3cc(Cl)ccc3n2)CCN1Cc1ccsc1 (centres undefined),5.2µM,?,i,i,i,i
SMILES,Pf growth 96h,Pf growth 48h,SARS PLpro yeast,Shiga inhibitor,CHX counter,AMA1-RON2 inh
CCn1cc(C2=NC(CC(C)C)CO2)c2ccccc21 (centres undefined),i,i,i,i,22.2,i
COc1ccc(O)c(C(=O)CC(=O)c2ccccc2C)c1,i,?,i,76,58,i
O=C(CNC(=O)c1sc2ccccc2c1Cl)NC1CC1,i,i,i,i,13.3,i
Cc1cc2nc(-c3cccnc3SCC(=O)NC3CC3)[nH]c2cc1C,i,i,i,52,23,nt
O=C(c1ccco1)N1CCN(CC(=O)N2CCCc3c2c(=O)oc2ccc(O)cc32)CC1,i,i,i,i,i,i
CCOc1ccc(N(CC(=O)NCCSCc2ccco2)S(=O)(=O)c2ccc(C)cc2)cc1,8.28µM,?,i,i,i,i
